Records with an inconclusive call do not appear. Active and inactive are the calls of the source.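 The calls were made as follows, unless noted: active = inhibition above 54%, about 3 SD of non-fluorescent compounds; inactive = the rest.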
Legend:
[1] = yeast TOR pathway RPL19A-GFP modulators, primary screen, cell-based, S. cerevisiae, multiplex flow cytometry (AID 1862; in the data active = percent of DMSO control GFP below about 86%;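 also: lower values mimic rapamycin by blocking the RPL19A rise seen in DMSO cells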); conditions: S. cerevisiae RPL19A-GFP strain, flow cytometry fluorescence, 3 h; at 10 µM; stronger effect = lower value
[2] = modulators of MEP2-GFP levels in yeast, primary screen, S. cerevisiae, multiplex flow cytometry (AID 1867;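 active = GFP response, as percent of the DMSO control, above the screen-wide mean plus 3 SD, about 139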;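 also: median GFP channel fluorescence of barcode-gated MEP2-GFP cells measured by flow cytometry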); conditions: S. cerevisiae MEP2-GFP strain, 3 h, at 10 µM, stronger effect = higher value, 100% means same as DMSO wells
[3] = modulators of CIT2-GFP expression in yeast, primary screen, S. cerevisiae, GFP fusion, multiplex flow cytometry (AID 1870;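 active = percent response above a set limit, the screen-wide mean plus 3 SD, cut at about 130% in these data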;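 also: barcoded CIT2-GFP strain pooled with four other GFP strains with rapamycin as positive control; median GFP fluorescence per well over plate mean of DMSO wells so 100% = DMSO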); conditions: 3 h, at 10 µM, stronger effect = higher value
[4] = modulators of LAP4-GFP expression in yeast, primary screen, S. cerevisiae, multiplex flow cytometry (AID 1873;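 active = GFP signal, as percent of the solvent control, above the screen mean plus 3 SD, about 149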); conditions: 3 h, at 10 µM, stronger effect = higher value
[5] = modulators of AGP1-GFP expression in yeast TOR pathway, primary screen, cell-based, multiplex flow cytometry, S. cerevisiae (AID 1887;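 active = GFP signal above the screen-wide mean plus 3 SD, that is over about 124.5% of the solvent control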;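 also: AGP1-GFP fusion strain of S. cerevisiae within a five-strain barcoded multiplex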); conditions: 3 h, at 10 µM, stronger effect = higher value
[6] = inhibitors of CD8+ T cell-vesicle binding, pilot screen, LFA-1/ICAM-1 modulator project, MLPCN validation set, flow cytometry (AID 2523;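 active = response below a set limit, under 55% cells CD8-positive and vesicle-bound, and CD8 cells' 90th-percentile brightness under 279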;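 as to vesicle binding response: mean PE anti-B7-1 fluorescence of CD8+ cells relative to row control; 100% = QL9-loaded vesicles with DMSO vehicle in the same plate row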); conditions: 2C mouse CD8+ T cells, at 7 µM, stronger effect = lower value; double positive events: measured here: CD8+/vesicle+ event percentage
[7] = target: Integrin beta-1 (Homo sapiens) + Integrin alpha-4 (Homo sapiens) (UniProt P13612+P05556); assay: inhibition of HUTS-21 binding to VLA-4, pilot screen, VLA-4 allosteric modulator project, U937 cells, HUTS-21 mAb, flow cytometry, validation set (AID 2674;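 active = inhibition above 50%, about 3 SD of the validation set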;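 also: antibody binding induced by the VLA-4 ligand LDV present at three times its Kd; 0% = LDV ligand with antibody and no compound and 100% = antibody without LDV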); conditions: HUTS-21 LIBS mAb binding, at 6.7 µM, stronger effect = higher value, binding induced by LDV ligand
Chain of Integrin beta-1 (Homo sapiens) + Integrin alpha-4 (Homo sapiens) (P05556 whole entry, looked up): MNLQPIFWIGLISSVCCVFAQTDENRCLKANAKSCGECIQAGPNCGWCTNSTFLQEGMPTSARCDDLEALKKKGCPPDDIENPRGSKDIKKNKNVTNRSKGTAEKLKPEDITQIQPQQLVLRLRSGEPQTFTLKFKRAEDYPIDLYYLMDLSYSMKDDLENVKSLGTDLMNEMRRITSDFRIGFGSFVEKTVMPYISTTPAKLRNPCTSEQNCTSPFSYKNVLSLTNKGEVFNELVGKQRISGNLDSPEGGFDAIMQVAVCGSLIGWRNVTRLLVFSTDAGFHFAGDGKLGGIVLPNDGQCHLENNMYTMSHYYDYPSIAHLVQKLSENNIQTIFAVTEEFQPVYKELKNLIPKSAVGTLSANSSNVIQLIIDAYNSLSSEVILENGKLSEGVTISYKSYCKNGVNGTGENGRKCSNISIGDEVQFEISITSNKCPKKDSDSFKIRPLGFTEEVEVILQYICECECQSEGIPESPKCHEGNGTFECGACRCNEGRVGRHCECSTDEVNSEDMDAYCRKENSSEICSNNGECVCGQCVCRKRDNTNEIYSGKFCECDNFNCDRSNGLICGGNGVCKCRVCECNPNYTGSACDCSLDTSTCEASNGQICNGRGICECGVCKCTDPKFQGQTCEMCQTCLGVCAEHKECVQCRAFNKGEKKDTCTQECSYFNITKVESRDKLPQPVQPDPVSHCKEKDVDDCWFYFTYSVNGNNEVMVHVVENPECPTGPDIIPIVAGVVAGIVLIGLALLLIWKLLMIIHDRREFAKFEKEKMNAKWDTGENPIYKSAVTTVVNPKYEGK
Chain of Integrin beta-1 (Homo sapiens) + Integrin alpha-4 (Homo sapiens) (P13612 whole entry, looked up): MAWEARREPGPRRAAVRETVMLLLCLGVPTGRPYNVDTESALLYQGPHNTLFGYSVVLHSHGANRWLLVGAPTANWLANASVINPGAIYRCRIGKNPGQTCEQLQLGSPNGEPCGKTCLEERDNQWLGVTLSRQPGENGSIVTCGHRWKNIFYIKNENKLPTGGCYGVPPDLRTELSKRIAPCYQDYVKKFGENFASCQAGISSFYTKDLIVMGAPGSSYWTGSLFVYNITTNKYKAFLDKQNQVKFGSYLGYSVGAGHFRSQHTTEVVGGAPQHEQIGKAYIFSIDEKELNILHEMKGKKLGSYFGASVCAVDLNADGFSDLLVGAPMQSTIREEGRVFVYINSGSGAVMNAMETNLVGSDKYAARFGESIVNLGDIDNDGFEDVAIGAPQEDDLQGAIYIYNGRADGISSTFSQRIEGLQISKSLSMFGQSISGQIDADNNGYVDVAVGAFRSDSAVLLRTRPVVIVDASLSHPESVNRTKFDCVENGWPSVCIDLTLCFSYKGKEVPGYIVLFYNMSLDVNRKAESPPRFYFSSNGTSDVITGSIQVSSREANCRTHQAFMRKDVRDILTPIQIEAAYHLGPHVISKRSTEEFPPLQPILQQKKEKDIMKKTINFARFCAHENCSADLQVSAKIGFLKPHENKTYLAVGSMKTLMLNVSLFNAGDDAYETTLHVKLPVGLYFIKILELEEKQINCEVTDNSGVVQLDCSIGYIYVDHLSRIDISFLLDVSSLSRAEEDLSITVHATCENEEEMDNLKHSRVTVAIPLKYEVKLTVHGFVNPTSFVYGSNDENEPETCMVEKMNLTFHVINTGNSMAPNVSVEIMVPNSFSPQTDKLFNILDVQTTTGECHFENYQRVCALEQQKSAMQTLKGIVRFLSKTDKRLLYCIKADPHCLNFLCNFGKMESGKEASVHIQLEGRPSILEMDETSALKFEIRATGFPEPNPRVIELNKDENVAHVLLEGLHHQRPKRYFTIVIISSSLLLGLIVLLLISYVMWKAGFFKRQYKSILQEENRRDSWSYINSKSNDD

[8] = superoxide lowering in aged yeast cells, pilot screen, validation compound set (AID 2706;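 active = superoxide response below 65% of plate, a cut near 3 SD across the whole screen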;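 also: yeast exposed to compound for one week at 30 degrees C before staining; 100% = mean of all compound wells on the same plate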); conditions: S. cerevisiae aging, superoxide DHE fluorescence; at 10 µM; stronger effect = lower value
[9] = target: Beta-adrenergic receptor kinase 1 (Homo sapiens) (UniProt P25098); assay: GRK2 binders displacing RNA aptamer, biochemical, validation, human GRK2, bead flow cytometry (AID 488806;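 active = aptamer binding inhibition above 30%, about 3 SD of noise from non-fluorescent compounds; inactive = inhibition at or below 30%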); conditions: bead-bound GRK2, FAM-aptamer displacement, at 10 µM, stronger effect = higher value
Chain of Beta-adrenergic receptor kinase 1 (Homo sapiens) (P25098 whole entry, looked up): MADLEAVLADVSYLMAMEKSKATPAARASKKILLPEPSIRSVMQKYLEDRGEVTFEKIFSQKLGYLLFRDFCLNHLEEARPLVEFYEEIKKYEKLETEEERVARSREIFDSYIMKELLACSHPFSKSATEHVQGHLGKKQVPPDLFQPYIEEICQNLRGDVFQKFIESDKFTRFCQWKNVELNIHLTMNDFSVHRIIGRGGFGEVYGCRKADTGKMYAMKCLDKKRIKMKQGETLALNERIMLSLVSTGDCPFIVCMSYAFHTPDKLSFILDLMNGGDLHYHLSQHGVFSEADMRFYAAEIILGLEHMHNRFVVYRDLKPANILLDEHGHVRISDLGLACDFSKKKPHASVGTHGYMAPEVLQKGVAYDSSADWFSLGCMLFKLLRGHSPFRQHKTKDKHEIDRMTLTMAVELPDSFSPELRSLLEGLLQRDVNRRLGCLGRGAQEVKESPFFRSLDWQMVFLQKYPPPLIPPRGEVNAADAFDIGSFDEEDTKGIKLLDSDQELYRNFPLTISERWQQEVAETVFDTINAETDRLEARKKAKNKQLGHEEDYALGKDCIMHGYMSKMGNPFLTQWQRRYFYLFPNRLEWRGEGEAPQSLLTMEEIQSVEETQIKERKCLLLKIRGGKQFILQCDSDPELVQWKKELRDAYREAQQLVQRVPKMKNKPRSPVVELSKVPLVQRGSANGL

[10] = target: Beta-2 adrenergic receptor (Homo sapiens) (UniProt P07550); assay: beta2AR agonists driving receptor internalization, pilot screen, cell-based, FAP fluorogen, flow cytometry, validation set (AID 504459;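 active = percent response above 42, roughly 3 SD of non-fluorescent test compounds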;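 also: agonist-driven loss of surface beta2AR via internalization measured by FAP dye flow cytometry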); conditions: Am2.2-beta2AR cells, FAP surface receptor flow cytometry; at 10 µM; stronger effect = higher value
Chain of Beta-2 adrenergic receptor (Homo sapiens) (P07550 whole entry, looked up, the tested form may be a part): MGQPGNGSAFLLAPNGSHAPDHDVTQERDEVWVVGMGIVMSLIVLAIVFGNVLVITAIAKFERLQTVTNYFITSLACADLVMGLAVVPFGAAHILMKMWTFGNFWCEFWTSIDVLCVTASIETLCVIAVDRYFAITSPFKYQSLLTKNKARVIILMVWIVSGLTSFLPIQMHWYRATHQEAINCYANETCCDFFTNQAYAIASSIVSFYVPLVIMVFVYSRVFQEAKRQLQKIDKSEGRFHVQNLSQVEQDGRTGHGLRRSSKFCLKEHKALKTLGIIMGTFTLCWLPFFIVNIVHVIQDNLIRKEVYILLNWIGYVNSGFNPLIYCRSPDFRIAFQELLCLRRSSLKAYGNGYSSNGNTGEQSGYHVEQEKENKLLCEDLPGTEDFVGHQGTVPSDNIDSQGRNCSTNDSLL

[11] = target: AP-2 complex subunit beta (Homo sapiens) (UniProt P63010); assay: inhibitors of arrestin peptide binding to AP2, pilot screen, biochemical, validation set, GST-AP2 beads, flow cytometry (AID 504541); conditions: FITC arrestin peptide, at 10 µM, stronger effect = higher value, AP2 beta2 appendage fragment, R879A mutant;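 also: AP2 carries R879A mutation and is captured from E. coli lysate; bead-bound FITC arrestin peptide fluorescence measuring arrestin peptide binding to AP2; 0% = DMSO wells and 100% = excess unlabeled arrestin peptide control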
Chain of AP-2 complex subunit beta (Homo sapiens) (P63010 whole entry, looked up, the tested form may be a part, one chain of several): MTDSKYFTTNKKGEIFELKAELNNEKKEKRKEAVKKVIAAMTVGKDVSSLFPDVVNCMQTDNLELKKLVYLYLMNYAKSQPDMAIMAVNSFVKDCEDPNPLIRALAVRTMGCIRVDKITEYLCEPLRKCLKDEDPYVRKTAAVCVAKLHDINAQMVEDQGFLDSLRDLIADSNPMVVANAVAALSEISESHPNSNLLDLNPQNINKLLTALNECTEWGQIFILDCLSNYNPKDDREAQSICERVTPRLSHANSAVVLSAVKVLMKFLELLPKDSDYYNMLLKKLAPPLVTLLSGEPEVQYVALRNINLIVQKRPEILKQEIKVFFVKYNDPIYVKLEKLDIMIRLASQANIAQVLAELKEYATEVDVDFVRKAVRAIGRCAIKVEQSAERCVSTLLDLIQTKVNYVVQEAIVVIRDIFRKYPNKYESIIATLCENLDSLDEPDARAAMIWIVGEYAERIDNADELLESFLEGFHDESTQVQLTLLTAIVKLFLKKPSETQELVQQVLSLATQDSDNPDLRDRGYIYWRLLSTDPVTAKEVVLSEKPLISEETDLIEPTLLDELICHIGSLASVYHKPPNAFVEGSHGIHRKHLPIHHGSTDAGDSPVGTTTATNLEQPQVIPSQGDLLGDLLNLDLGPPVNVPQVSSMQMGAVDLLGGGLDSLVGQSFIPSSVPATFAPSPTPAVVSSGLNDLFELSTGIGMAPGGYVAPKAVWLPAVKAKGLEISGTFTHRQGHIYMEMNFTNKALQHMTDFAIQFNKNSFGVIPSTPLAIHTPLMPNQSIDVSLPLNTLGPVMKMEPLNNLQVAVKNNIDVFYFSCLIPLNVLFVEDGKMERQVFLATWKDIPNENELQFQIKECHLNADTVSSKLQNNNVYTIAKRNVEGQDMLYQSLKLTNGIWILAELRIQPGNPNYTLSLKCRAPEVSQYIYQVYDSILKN

[12] = yeast V-ATPase proton transport modulators, S. cerevisiae, pHLuorin, HTS validation (AID 504600; in the data active = response above about 15%;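 also: plate controls were DMSO for no effect and reference compound for full effect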); conditions: S. cerevisiae pHLuorin cytosolic pH, at 10 µM, stronger effect = higher value
[13] = system: anti-desmoglein-3 scFv antibody binding to human DSG3; assay: inhibitors of anti-DSG3 scFv binding to DSG3, pilot screen, biochemical, validation compound set, bead-based, flow cytometry (AID 588368;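 active = binding below the plate cutoff, the plate median minus 3 SD, with a reading above zero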;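 also: signal is the median channel fluorescence of bead-bound GFP antibody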); conditions: Protein G beads, DSG3-Fc, scFv-GFP binding, at 10 µM, stronger effect = lower value
[14] = inhibitors of fungal efflux pumps CDR1, CDR2, MDR1, pilot screen, validation compound set, multiplex, phenotypic (AID 588506;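 active = efflux inhibition above 0.42, the validation set average plus 4 SD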;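 also: Nile Red retained in cells so higher fluorescence means more efflux inhibition; 0 = negative control wells and 1 = enniatin B 25 µM full block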); conditions: S. cerevisiae pump-expressing triplex, Nile Red efflux flow cytometry; at 10 µM; stronger effect = higher value; the pumps come from Candida albicans
[15] = target: ATP-binding cassette sub-family B member 6 (Homo sapiens) (UniProt Q9NP58); assay: ABCB6 transporter inhibitors, pilot screen, K562-ABCB6 cells, flow cytometry, validation set (AID 588550;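 active = inhibition above the screen-wide mean plus 3 SD, about 51%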;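 also: 0% = DMSO wells and 100% = benzethonium chloride 70 µM positive control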); conditions: K562-ABCB6 porphyrin accumulation, 1 h, at 10 µM, stronger effect = higher value
Chain of ATP-binding cassette sub-family B member 6 (Homo sapiens) (Q9NP58 whole entry, looked up): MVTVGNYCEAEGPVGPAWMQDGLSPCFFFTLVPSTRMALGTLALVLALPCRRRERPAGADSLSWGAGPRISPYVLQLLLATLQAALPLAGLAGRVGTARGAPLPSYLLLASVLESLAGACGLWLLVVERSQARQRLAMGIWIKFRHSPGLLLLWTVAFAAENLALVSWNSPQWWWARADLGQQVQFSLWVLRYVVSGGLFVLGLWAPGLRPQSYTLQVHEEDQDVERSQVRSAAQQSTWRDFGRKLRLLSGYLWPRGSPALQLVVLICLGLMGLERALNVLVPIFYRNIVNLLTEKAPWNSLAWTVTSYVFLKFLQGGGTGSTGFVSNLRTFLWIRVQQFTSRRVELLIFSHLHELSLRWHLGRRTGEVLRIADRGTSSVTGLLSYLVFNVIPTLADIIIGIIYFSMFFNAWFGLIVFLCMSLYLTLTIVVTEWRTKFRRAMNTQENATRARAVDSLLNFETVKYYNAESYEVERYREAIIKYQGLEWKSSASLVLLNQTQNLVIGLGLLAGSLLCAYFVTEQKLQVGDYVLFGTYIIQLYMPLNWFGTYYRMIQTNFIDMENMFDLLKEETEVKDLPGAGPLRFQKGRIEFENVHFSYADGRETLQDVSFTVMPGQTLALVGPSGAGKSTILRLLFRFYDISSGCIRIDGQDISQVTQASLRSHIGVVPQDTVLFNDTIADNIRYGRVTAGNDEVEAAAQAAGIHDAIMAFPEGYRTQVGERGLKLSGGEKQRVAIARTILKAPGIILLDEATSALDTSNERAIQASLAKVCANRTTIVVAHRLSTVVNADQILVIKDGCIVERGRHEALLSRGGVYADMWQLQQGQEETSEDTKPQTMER

[16] = promoters of myeloid differentiation in arrested cells, primary screen, cell-based, GFP/MAC1 double positive, flow cytometry, validation set (AID 588685;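 active = differentiation response of at least 50%, scaled between solvent and reference control, from cells with both markers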;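 also: compound exposure lasts four days before antibody staining and flow analysis; 0% = DMSO wells and 100% = 5 µM fulvestrant positive control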); conditions: ER-HoxA9 marrow cells, stronger effect = higher value, normalized: vehicle 0, fulvestrant 100

COc1ccc(CCN(C)Cc2nc(Cc3ccc(OC)c(OC)c3)no2)cc1OC
inactive: percent of DMSO control GFP [1] 100% | GFP response vs DMSO [2] 105% | percent response of DMSO control [3] 102% | GFP response vs DMSO [4] 109% | GFP response, % of DMSO [5] 108% | vesicle binding response [6] 222% | inhibition [7] 15.1% | superoxide response (% of plate) [8] 92.6% | aptamer binding inhibition [9] 1% | response [10] -13.9% | inhibition [11] 2.64% | response [12] 8.73% | binding (% of control) [13] 98.8% | efflux inhibition (fraction of control) [14] 0 | inhibition [15] 1% | differentiation response [16] 29.5%
62.5%: double positive events [6]

CC(=O)N1CCN2C(=O)C1CCCC(=O)c1cc(C(C)C)ccc12 (stereo not given)
55.3%: double positive events [6]
inactive: percent of DMSO control GFP [1] 99.5% | GFP response vs DMSO [2] 90.8% | percent response of DMSO control [3] 103% | GFP response vs DMSO [4] 82.8% | GFP response, % of DMSO [5] 91.2% | vesicle binding response [6] 234% | inhibition [7] -4.52% | superoxide response (% of plate) [8] 94.5% | aptamer binding inhibition [9] 6% | response [10] 0.52% | inhibition [11] -5.05% | response [12] 0.04% | binding (% of control) [13] 103% | efflux inhibition (fraction of control) [14] -0.24 | inhibition [15] 9% | differentiation response [16] 20%

COC(=O)c1ccc(OCCCCN2CC(C)OC(C)C2)cc1 (stereo not given)
inactive: percent of DMSO control GFP [1] 104% | GFP response vs DMSO [2] 99.7% | percent response of DMSO control [3] 105% | GFP response vs DMSO [4] 95.9% | GFP response, % of DMSO [5] 102% | vesicle binding response [6] 228% | inhibition [7] -3.77% | superoxide response (% of plate) [8] 106% | aptamer binding inhibition [9] 0% | response [10] 2.87% | inhibition [11] -5.73% | response [12] 2.09% | binding (% of control) [13] 98.3% | efflux inhibition (fraction of control) [14] 0.39 | inhibition [15] 5% | differentiation response [16] -11.9%
63.1%: double positive events [6]

O=c1cc(CN2CCN(c3cccc(Cl)c3)CC2)c2cc(O)c(-c3ccccc3)cc2o1
inactive: percent of DMSO control GFP [1] 93% | GFP response vs DMSO [2] 133% | percent response of DMSO control [3] 102% | GFP response vs DMSO [4] 83.1% | GFP response, % of DMSO [5] 92.8% | vesicle binding response [6] 265% | inhibition [7] 0.64% | superoxide response (% of plate) [8] 113% | aptamer binding inhibition [9] 0% | response [10] 6.6% | inhibition [11] -0.51% | response [12] -1.13% | binding (% of control) [13] 97.8% | efflux inhibition (fraction of control) [14] -0.02 | inhibition [15] 11% | differentiation response [16] -12.3%
69.1%: double positive events [6]

CC(C(=O)O)c1ccc(-c2ccccc2)c(F)c1 (stereo not given)
66.4%: double positive events [6]
inactive: percent of DMSO control GFP [1] 94.8% | GFP response vs DMSO [2] 104% | percent response of DMSO control [3] 76.8% | GFP response vs DMSO [4] 128% | GFP response, % of DMSO [5] 84.8% | vesicle binding response [6] 1320% | inhibition [7] 1.62% | superoxide response (% of plate) [8] 106% | aptamer binding inhibition [9] -1% | response [10] -7.02% | inhibition [11] -9.46% | response [12] -1.04% | binding (% of control) [13] 103% | efflux inhibition (fraction of control) [14] 0.05 | inhibition [15] 1% | differentiation response [16] 0.24%

O=S(=O)(CCc1nc2ccccc2[nH]1)c1ccc(Cl)cc1
60.3%: double positive events [6]
inactive: percent of DMSO control GFP [1] 98.6% | GFP response vs DMSO [2] 106% | percent response of DMSO control [3] 98.6% | GFP response vs DMSO [4] 124% | GFP response, % of DMSO [5] 99.7% | vesicle binding response [6] 159% | inhibition [7] -7.25% | superoxide response (% of plate) [8] 104% | aptamer binding inhibition [9] -2% | response [10] 13.4% | inhibition [11] -4.72% | response [12] -0.13% | binding (% of control) [13] 103% | efflux inhibition (fraction of control) [14] -0.21 | inhibition [15] -7% | differentiation response [16] -16.8%

Cc1nc2ccccn2c(=O)c1CCN1CCC(C(=O)c2ccc(F)cc2)CC1
56.6%: double positive events [6]
inactive: percent of DMSO control GFP [1] 103% | GFP response vs DMSO [2] 105% | percent response of DMSO control [3] 104% | GFP response vs DMSO [4] 101% | GFP response, % of DMSO [5] 104% | vesicle binding response [6] 166% | inhibition [7] -26.6% | superoxide response (% of plate) [8] 95.8% | aptamer binding inhibition [9] 0% | response [10] -22.4% | inhibition [11] 51.2% | response [12] -1.11% | binding (% of control) [13] 106% | efflux inhibition (fraction of control) [14] -0.025 | inhibition [15] 2% | differentiation response [16] -10.4%

O=C(/C=C/c1c[nH]c2ccccc12)c1cccc2ccccc12
61.4%: double positive events [6]
active: response [10] 63.6%
inactive: percent of DMSO control GFP [1] 106% | GFP response vs DMSO [2] 103% | percent response of DMSO control [3] 92.9% | GFP response vs DMSO [4] 132% | GFP response, % of DMSO [5] 94.9% | vesicle binding response [6] 336% | inhibition [7] -72.8% | superoxide response (% of plate) [8] 94% | aptamer binding inhibition [9] 2% | inhibition [11] -4.72% | response [12] -1.5% | binding (% of control) [13] 100% | efflux inhibition (fraction of control) [14] 0.19 | inhibition [15] 6% | differentiation response [16] -12%

CC(C)OC(=O)C1C2C=CC3(CN(CC4CCCO4)C(=O)C13)O2 (stereo not given)
58.9%: double positive events [6]
inactive: percent of DMSO control GFP [1] 99.1% | GFP response vs DMSO [2] 104% | percent response of DMSO control [3] 98.6% | GFP response vs DMSO [4] 117% | GFP response, % of DMSO [5] 102% | vesicle binding response [6] 152% | inhibition [7] -4.52% | superoxide response (% of plate) [8] 100% | aptamer binding inhibition [9] 1% | response [10] 1.99% | inhibition [11] -4.29% | response [12] -0.97% | binding (% of control) [13] 98% | efflux inhibition (fraction of control) [14] 0.19 | inhibition [15] 7% | differentiation response [16] -16.8%

O=C(OCC(O)C(O)COC(=O)c1ccccc1)c1ccccc1 (stereo not given)
58.5%: double positive events [6]
inactive: percent of DMSO control GFP [1] 102% | GFP response vs DMSO [2] 105% | percent response of DMSO control [3] 105% | GFP response vs DMSO [4] 106% | GFP response, % of DMSO [5] 107% | vesicle binding response [6] 102% | inhibition [7] -10.5% | superoxide response (% of plate) [8] 105% | aptamer binding inhibition [9] -1% | response [10] -4.55% | inhibition [11] 2.63% | response [12] -5% | binding (% of control) [13] 97.7% | efflux inhibition (fraction of control) [14] 0.17 | inhibition [15] 2% | differentiation response [16] -16.3%

Source: PubChem BioAssay
